High-throughput results from PubChem.
In the library only some 1.2% were active in any assay of this set; here they are far more common.
RGS4-Gao reg: human RGS4-Galphao interaction regulation; AID 1415; Multiplexed bead flow cytometry, RGS4-Galphao binding; actives lie on both sides; hit rate 0.33% among 220,000; binding response (% of control), % at 10 µM; in the data active = binding response below about 49% or above about 150%; inactive = in between;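 note: fluorescent Galphao activated with aluminum fluoride binding bead-coupled RGS4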
Target sequence (P09471 whole entry, looked up): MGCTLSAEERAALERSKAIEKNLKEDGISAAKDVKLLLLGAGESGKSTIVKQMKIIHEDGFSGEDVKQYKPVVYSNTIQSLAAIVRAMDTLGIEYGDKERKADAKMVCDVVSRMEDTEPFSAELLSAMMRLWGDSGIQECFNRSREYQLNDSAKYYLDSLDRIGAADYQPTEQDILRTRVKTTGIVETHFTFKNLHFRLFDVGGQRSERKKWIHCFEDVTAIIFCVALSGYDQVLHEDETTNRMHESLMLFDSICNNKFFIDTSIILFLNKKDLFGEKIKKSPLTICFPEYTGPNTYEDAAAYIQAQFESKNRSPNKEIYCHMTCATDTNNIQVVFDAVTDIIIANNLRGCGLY
Avidin bead fluor: avidin bead compound fluorescence profile; Avidin beads, compound fluorescence 488/530 nm, flow cytometry; active compounds read high; hit rate 0.38% among 220,000; fluorescence (KMESF) at 10 µM; AID 1775; in the data active = fluorescence above about 47
RGS16-Gao: RGS16-Galphao interaction regulator (human); O15492+P09471; bead-based flow cytometry RGS16-Galphao binding, fluorescence; actives lie on both sides; binding response (% of control), % at 10 µM; hit rate 0.38% among 220,000;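 note: Galphao activated by GDP with aluminum fluoride before binding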
Target sequence (O15492 whole entry, looked up): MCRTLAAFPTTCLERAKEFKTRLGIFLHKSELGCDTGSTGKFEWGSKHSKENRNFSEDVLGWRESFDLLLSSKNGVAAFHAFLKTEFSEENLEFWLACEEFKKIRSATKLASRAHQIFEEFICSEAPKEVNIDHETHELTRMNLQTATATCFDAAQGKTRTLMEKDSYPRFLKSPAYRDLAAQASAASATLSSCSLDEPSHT
Target sequence (P09471 whole entry, looked up): as the sequence (P09471 whole entry, looked up) above
RGS8-Gao: human RGS8-Galphao interaction regulation; P09471; multiplexed bead flow cytometry, RGS8-Galphao binding; actives lie on both sides; response (percent of control binding), % at 10 µM; hit rate 0.34% among 220,000; AID 1423; in the data active = response below about 60% or above about 140%; inactive = in between;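 note: Galphao activated as the GDP aluminium fluoride complex binding bead-coupled RGS8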
GSH bead fluor: compound fluoresces at 488/530 nm on GSH beads; GSH beads flow cytometry, compound fluorescence 488/530 nm; active compounds read high; fluorescence (KMESF) at 10 µM; hit rate 0.25% among 190,000; in the data active = fluorescence above about 89;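 note: glutathione beads carrying GST-tagged Bcl family fusion proteins plus one bare bead set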
RGS7-Gao reg: human RGS7-Galphao interaction regulation | Multiplexed bead flow cytometry, RGS7-Galphao binding; actives lie on both sides | binding response (% of control), % at 10 µM | hit rate 0.35% among 220,000 | AID 1439; in the data active = binding response below about 49% or above about 150%; inconclusive = no clear call, values can overlap the other calls; inactive = in between;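 note: fluorescent Galphao held in activated GDP-AlF4 state binding bead-coupled RGS7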
RGS4-Gao HTS: RGS4-Galphao interaction regulator (human); hit rate 99% among 1,600; multiplexed bead flow cytometry, RGS–Galpha-o binding; RGS4–Galpha-o binding response, % at 10 µM; shares compounds with RGS16-Gao;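 note: fluorescently labeled Galpha-o bound to GDP with aluminium fluoride binding biotinylated RGS beads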
Avidin counter: counter-screen: compounds disrupting biotin binding to avidin beads. shares compounds with RGS16-Gao. inhibition, % at 10 µM. AID 1783. 1,700 tested, under 10 active. streptavidin beads, fluorescein-biotin binding, flow cytometry;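 active = inhibition above 50%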;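 note: median green fluorescence of gated singlet beads compared with DMSO control wells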
RGS8-Gao confirm: RGS8-Galphao interaction regulation, single point confirmation; binding response (% of control), % at 10 µM; bead-based flow cytometry RGS8-Galphao binding, fluorescence; actives lie on both sides; shares compounds with RGS16-Gao; hit rate 3% among 1,700; in the data active = binding response below about 72% or above about 130%; inactive = in between;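 note: Galphao activated as GDP AlF4 complex before binding bead RGS8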
RGS7-Gao single: confirmation of regulators of human RGS7-Galphao interaction; shares compounds with RGS16-Gao; bead-based flow cytometry RGS7-Galphao binding; actives lie on both sides; response (percent of control binding), % at 10 µM; hit rate 7.8% among 1,700; AID 1837; in the data active = response below about 75% or above about 130%; inactive = in between;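 note: fluorescent Galphao activated with GDP and aluminum fluoride binding bead-coupled RGS7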
RGS16-Gao conf: RGS16-Galphao interaction regulation, single point confirmation. shares compounds with RGS16-Gao. bead-based flow cytometry, RGS16-Galphao binding; actives lie on both sides. response (% of control binding), % at 10 µM. hit rate 4% among 1,700; in the data active = response below about 74% or above about 130%; inactive = in between;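 note: Galphao activated as the GDP aluminium fluoride complex binding bead-coupled RGS16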
RGS4-Gao single: RGS4-Galphao interaction regulation, single point confirmation | shares compounds with RGS16-Gao | RGS4-Galphao binding, multiplexed bead flow cytometry; actives lie on both sides | binding response (% of control), % at 10 µM | hit rate 4% among 1,700 | AID 1840; in the data active = binding response below about 74% or above about 130%; inactive = in between
RGS19-Gao conf: RGS19-Galphao interaction regulation, single point confirmation; AID 1841; bead-based flow cytometry RGS19-Galphao binding; actives lie on both sides; hit rate 5% among 1,700; shares compounds with RGS16-Gao; response (percent of control binding), % at 10 µM; in the data active = response below about 50% or above about 160%; inactive = in between
Each line names hits and unclear results; the compound was inactive in the other large screens (follow-up assays come after a bar, where shown); [ ] = dose if it differs, or a comment. Unless noted, the rule behind the calls is not given here.

CCc1ccc2c(COC(=O)c3n[nH]c4ccccc34)cc(=O)oc2c1	RGS8-Gao 143[activator] | RGS4-Gao HTS 120 | Avidin counter inactive | RGS8-Gao confirm inactive | RGS7-Gao single inactive | RGS16-Gao conf inactive | RGS4-Gao single inactive | RGS19-Gao conf inactive
CCN=C1S/C(=C\c2ccc(OC)c(OCC)c2)C(=O)N1CC	GSH bead fluor 106
O=C(CSc1nc2ncccc2[nH]1)NCCc1ccccc1	none
O=C(CN1CCCCC1)NNc1nc(-c2ccccc2)c2cc(Br)ccc2n1	RGS7-Gao reg inconclusive (no result: GSH bead fluor)
COc1ccc(C2SCC(=O)N2c2c(C)n(C)n(-c3ccccc3)c2=O)cc1 (stereo not given)	none
COc1ccccc1NS(=O)(=O)c1cc(NC(=O)c2ccncc2)ccc1N1CCOCC1	RGS16-Gao 22 | RGS4-Gao HTS 95 | Avidin counter inactive | RGS8-Gao confirm inactive | RGS7-Gao single inactive | RGS16-Gao conf inactive | RGS4-Gao single inactive | RGS19-Gao conf inactive
Cn1cc(Br)c(C(=O)Nc2ncc(Br)s2)n1	RGS4-Gao reg 15, RGS16-Gao 8.7, RGS8-Gao 14, RGS7-Gao reg 12 | Avidin counter inactive | RGS8-Gao confirm inactive | RGS7-Gao single inactive | RGS16-Gao conf inactive | RGS4-Gao single inactive | RGS19-Gao conf inactive
CCc1cc2c(=O)[nH]c(Cc3ccc(OC)cc3)nc2s1	RGS16-Gao 16.1 | RGS4-Gao HTS 88.5 | Avidin counter inactive | RGS8-Gao confirm inactive | RGS7-Gao single inactive | RGS16-Gao conf inactive | RGS4-Gao single inactive | RGS19-Gao conf inactive
CCN(CC)CCOC(=O)c1ccc(NC(=O)c2cn(-c3ccccc3)nc2-c2cccs2)cc1	none
CCCc1cc2c(=O)c(-c3nc4ccccc4s3)c(COCC(=O)O)oc2cc1O	none
O=C1CCCC2=C1C(c1ccccc1O)C1=C(CCCC1=O)O2	RGS8-Gao 141.4[activator] | RGS4-Gao HTS 113.4 | Avidin counter inactive | RGS8-Gao confirm inactive | RGS7-Gao single inactive | RGS16-Gao conf inactive | RGS4-Gao single inactive | RGS19-Gao conf inactive
O=C(Nc1nc2c(F)cc(F)cc2s1)C1CC(=O)N(Cc2ccco2)C1 (stereo not given)	RGS7-Gao reg inconclusive (no result: GSH bead fluor)
CC(C)Nc1cc(C(F)(F)F)nc(-c2ccccn2)n1	RGS4-Gao reg 153[activator], Avidin bead fluor 332, RGS7-Gao reg 274[activator]
COC(=O)c1ccc(C2CC(=O)Nc3cc(OC)c(OC)c(OC)c32)cc1 (stereo not given)	none
O=C(CSc1nc(O)cc(=O)n1C1CCCC1)Nc1cccc(Cl)c1Cl	none
CCN(CC)c1ccc(C(=O)OCc2c(C)noc2C)cc1	none
Cc1ccc(S(=O)(=O)NC2(C(F)(F)F)C(=O)Nc3c2c(=O)[nH]c(=O)n3-c2ccccc2)cc1 (stereo not given)	Avidin bead fluor 88, RGS7-Gao reg 162[activator] | RGS4-Gao HTS 113 | Avidin counter inactive | RGS8-Gao confirm inactive | RGS7-Gao single inactive | RGS16-Gao conf inactive | RGS4-Gao single inactive | RGS19-Gao conf inactive
O=C(Nc1ccc2c(c1)OCCO2)c1coc2ccccc2c1=O	none
Cc1ccc(N2C(=O)C3N=NN(CC(=O)N4N=C(c5ccccc5)CC4c4ccccc4)C3C2=O)cc1 (stereo not given)	none
CCOC(=O)c1c(C)[nH]c(C(=O)N/N=C\c2ccccc2Cl)c1C	none
CCOc1ccc(NC(=S)NC(=O)c2c(Br)cnn2C)c([N+](=O)[O-])c1	RGS4-Gao reg -40, RGS8-Gao -1.6, RGS7-Gao reg -20 | Avidin counter inactive | RGS8-Gao confirm inactive | RGS7-Gao single inactive | RGS16-Gao conf inactive | RGS4-Gao single inactive | RGS19-Gao conf inactive
C=CCn1c(Cc2c[nH]c3ccccc23)n[nH]c1=S	none
CCCCCCC(C)NC(=S)Nc1cc(S(=O)(=O)N(C)C)ccc1C (stereo not given)	none
CCOC(=O)C1=C(C)NC2=C(C(=O)CC(C)(C)C2)C1c1coc2ccccc2c1=O (stereo not given)	Avidin bead fluor 60
COc1ccc(N=C(C)C2=C(O)c3ccccc3C2=O)cc1	none
N#C/C(=C\c1cn(CCOc2ccccc2)c2ccccc12)C(=O)NCc1cccs1	none
O=C1CSC(=Nc2ccc(Cl)cc2)N1Cc1cccnc1	RGS4-Gao reg 5.3, RGS16-Gao 18.6, RGS8-Gao 55.3, RGS7-Gao reg inconclusive (no result: GSH bead fluor) | Avidin counter inactive | RGS8-Gao confirm inactive | RGS7-Gao single inactive | RGS16-Gao conf inactive | RGS4-Gao single inactive | RGS19-Gao conf inactive
CCOC(=O)N1CCC(NS(=O)(=O)c2ccc(C#N)cc2)CC1	RGS7-Gao reg inconclusive (no result: GSH bead fluor)
C=CCNC(=O)CCCc1ccccc1	Avidin bead fluor 52
Cc1ccc(SCCNC(=O)/C=C/c2ccc([N+](=O)[O-])cc2)cc1	RGS16-Gao 280[activator] | RGS4-Gao HTS 113 | Avidin counter inactive | RGS8-Gao confirm inactive | RGS7-Gao single inactive | RGS16-Gao conf inactive | RGS4-Gao single inactive | RGS19-Gao conf inactive
O=S(=O)(NCc1ccccc1)c1ccc2c(c1)OCCO2	none (no result: RGS4-Gao reg, Avidin bead fluor, RGS16-Gao, RGS8-Gao, RGS7-Gao reg) | Avidin counter inactive | RGS8-Gao confirm inactive | RGS7-Gao single inactive | RGS16-Gao conf inactive | RGS4-Gao single inactive | RGS19-Gao conf inactive
CCCCn1c(N)c(NCC)c(=O)[nH]c1=O	RGS7-Gao reg inconclusive
